Screens from PubChem.
NadD block = inhibitors of Staphylococcus aureus NadD; inhibition, % at 20 µM; AID 602399; actives 0.78% (n = 360,000); purified NadD enzyme, colorimetric absorbance read-out; in the data active = inhibition above about 26%
Pemphigus Ab inh = blocks pemphigus antibody binding to human desmoglein-3; P32926; DSG3-coupled beads, scFv-anti-DSG3-GFP binding, flow cytometry; hits give low values; binding (percent of control), % at 10 µM; actives 0.48% (n = 310,000); AID 588358;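 active = binding more than 3 SD below its plate's average and above zero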;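 note: hits lower antibody fragment binding to DSG3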
Target sequence (P32926 whole entry, looked up, the tested form may be a part): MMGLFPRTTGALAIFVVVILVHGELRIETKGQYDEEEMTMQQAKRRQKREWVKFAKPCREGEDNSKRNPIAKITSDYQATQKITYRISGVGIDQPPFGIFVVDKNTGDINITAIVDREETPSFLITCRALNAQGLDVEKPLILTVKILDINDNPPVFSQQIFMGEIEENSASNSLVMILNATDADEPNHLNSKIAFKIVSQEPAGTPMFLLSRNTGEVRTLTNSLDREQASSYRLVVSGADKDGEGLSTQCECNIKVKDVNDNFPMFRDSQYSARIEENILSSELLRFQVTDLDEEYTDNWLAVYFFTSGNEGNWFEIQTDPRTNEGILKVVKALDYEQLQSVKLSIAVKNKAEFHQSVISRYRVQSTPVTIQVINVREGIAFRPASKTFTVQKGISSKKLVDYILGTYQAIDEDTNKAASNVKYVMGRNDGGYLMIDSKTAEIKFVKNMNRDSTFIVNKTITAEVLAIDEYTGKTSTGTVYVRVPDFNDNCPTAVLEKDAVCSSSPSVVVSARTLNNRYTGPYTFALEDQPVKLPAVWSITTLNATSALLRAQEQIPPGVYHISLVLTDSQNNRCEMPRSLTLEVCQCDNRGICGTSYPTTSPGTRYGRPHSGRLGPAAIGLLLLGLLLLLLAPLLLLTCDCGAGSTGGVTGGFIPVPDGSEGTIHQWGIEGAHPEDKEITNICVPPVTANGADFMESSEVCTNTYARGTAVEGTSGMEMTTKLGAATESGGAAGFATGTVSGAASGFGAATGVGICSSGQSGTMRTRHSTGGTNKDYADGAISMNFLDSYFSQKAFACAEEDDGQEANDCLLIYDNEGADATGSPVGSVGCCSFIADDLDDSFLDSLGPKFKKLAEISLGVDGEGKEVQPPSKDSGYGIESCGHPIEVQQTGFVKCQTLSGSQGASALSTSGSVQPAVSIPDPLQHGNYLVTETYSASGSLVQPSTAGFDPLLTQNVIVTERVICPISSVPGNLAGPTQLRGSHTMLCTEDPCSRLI
DAGLB inhibitor = blocks human DAGLB lipase activity; inhibition, % at 5.17 µM; HEK293T DAGLB membrane lysate, EnzChek fluorogenic substrate; actives 0.059% (n = 340,000); AID 504411; Q8NCG7; in the data active = inhibition above about 34%
MsrA act = activators of bovine methionine sulfoxide reductase A; purified bovine MsrA, absorbance read-out; activation, % at 10.6 µM; actives 0.3% (n = 360,000); in the data active = activation above about 7.5%
rCAG binder = molecules binding r(CAG) RNA repeats | actives 1.3% (n = 370,000) | AID 651821 | r(CAG) RNA repeat, TO-PRO-1 dye displacement fluorescence | inhibition, % at 3 µM;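 active = inhibition above the plate cutoff, the mean of all test compounds on that plate plus 3 SD, cut at about 35% in these data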;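 note: higher means more dye released from RNA so lower well fluorescence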
MsrA inh = inhibitors of bovine MsrA. inhibition, % at 15.5 µM. purified bovine MsrA, absorbance read-out. actives 0.75% (n = 360,000)
MsrA conf = confirmation of bovine MsrA inhibitors; actives 41% (n = 2,300); inhibition, % at 15.5 µM; purified bovine MsrA, absorbance read-out; AID 651822; shares compounds with MsrA inh;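 note: coupled to thioredoxin reductase with NADPH and selenocystamine and DMSO as substrate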
A number is an active result; – = inactive; · = not tested or not shown. Most compounds without a hit are left out; they make up all but 3.2% or so of the library. Cut-off read from the data, not from the text of the source, unless noted: active = inhibition above about 4.5%; inactive = the rest.

SMILES	NadD block	Pemphigus Ab inh	DAGLB inhibitor	MsrA act	rCAG binder	MsrA inh	MsrA conf
CC(C)C(=O)N1CC[C@H]2[C@H](CCCN2Cc2cc(F)cc(F)c2)C1	·	·	·	·	–	·	·
O=C1C(=NO)CC(c2ccccc2)N1c1ccccc1 (stereo unspecified)	–	–	–	–	–	–	·
C[C@H](O)[C@@H]1C(=O)N2CCc3c([nH]c4c(-c5ccccc5)cccc34)[C@@H]2C[C@@H]1N(C)CC1CCCCC1	·	·	·	·	–	–	·
Cn1c(=O)c2c(SCc3ccccn3)nc(CC(C)(C)C)nc2n(C)c1=O	–	–	–	–	–	–	·
N#Cc1cc(C#N)c(N2CCN(c3ccccn3)CC2)nc1N	–	–	–	–	–	4.7	–
CC(=O)Oc1ccc(/C=C(\NC(=O)c2ccco2)C(=O)Nc2ccc(C(C)=O)cc2)cc1	–	–	–	–	–	–	·
COc1ccc(S[C@]2(C(=O)N3CCN(C(C)=O)CC3)CC(=O)N(C(=O)Nc3ccc(C)c(Cl)c3)[C@@H]2c2ccc(OC)cc2)cc1	·	·	·	·	–	·	·
O=C(COc1ccc2oc(-c3ccco3)cc(=O)c2c1)N1CCCCC1	–	–	–	–	–	4.7	–
CCc1nc(Nc2ccncc2)c2oc3ccccc3c2n1	–	–	–	–	–	4.7	–
CCCCNc1c(CCc2ccccc2)nc2nc(C)cc(C)n12	–	·	·	–	–	–	·
O=C(NC(=S)Nc1ccccc1N1CCOCC1)c1ccco1	–	–	–	–	–	8.0	–
CCOC(=O)c1nnn(-c2nonc2-c2ccccc2)c1C	–	–	–	–	–	19.0	13.6
CCCCCCn1c(=O)n2n(c1=O)[C@@H]1CN(S(=O)(=O)c3ccc(C)cc3)C[C@]1(O)[C@@H](OC(=O)NC1CCCC1)C2	–	–	–	–	–	–	·
CC(C)(C)c1ccc(CC(=O)N2CCC2(C)C(=O)NCc2cccc3ccccc23)cc1 (stereo unspecified)	–	·	·	–	–	–	·
COC(=O)c1ccccc1NC(=S)NC(=O)C1CC1	–	–	–	–	–	11.9	10.7
O=C(CCCN1C(=O)S/C(=C\c2ccccc2)C1=O)NNC(=O)c1ccccc1O	–	–	–	–	–	4.7	–
COc1ccc(C2=NS(=O)(=O)N(C)C(C(=O)NC3CCCC3)=C2)cc1	–	–	–	–	–	6.1	–
NC(Cc1ccc(C(F)(F)F)cc1)c1csc(Nc2cc(NCc3ccco3)ncn2)n1 (stereo unspecified)	–	·	·	–	–	–	·
Cc1ncc(CO)c(/C=N/Nc2cccc(Cl)n2)c1O	–	–	–	–	–	9.4	–
CCOC(=O)C1=C(C)N(C[C@@H]2CC[C@@H](Cc3ccc(-c4ccccc4)cc3)O2)C(=O)NC1c1ccc(C(F)(F)F)cc1 (stereo partly specified)	–	–	–	–	–	–	·
CC(C)=CCCC(C)c1cc(C(=O)NCCc2ccc(O)cc2)c(N)s1 (stereo unspecified)	·	·	·	·	–	–	·
COc1ccc(C2=NS(=O)(=O)N(C)C(C(=O)N3CCC(C(N)=O)CC3)=C2)cc1	–	–	–	–	–	6.1	–
COc1ccc(N=Cc2c(C)[nH][nH]c2=O)cc1	–	–	–	–	–	5.4	–
COc1ccc(N2CCN(C(=S)Nc3ccc(C)cc3)CC2)cc1	–	–	–	–	–	–	·
Cc1nc(N)c(C#N)c(-c2cccnc2)c1C	–	–	–	–	–	–	·
SMILES	NadD block	Pemphigus Ab inh	DAGLB inhibitor	MsrA act	rCAG binder	MsrA inh	MsrA conf
O=C(Nc1ccc(C(=O)O)cc1)/C(=C\c1ccco1)NC(=O)c1ccc(Br)cc1	–	–	–	–	–	5.1	–
Cc1cc(Br)c2c(c1)[C@](O)(c1cn(C)c3ccccc13)C(=O)N2C	·	·	·	·	–	–	·
CC(=O)c1ccc(N2CCN(C(=O)c3ccc(Cn4c(=S)[nH]c5ccc(N6CCOCC6)cc5c4=O)cc3)CC2)cc1	–	–	–	–	–	5.0	4.8
Cc1ccnc(NS(=O)(=O)c2ccc(NC(=O)/C=C/c3cccs3)cc2)n1	–	–	–	–	–	5.9	–
O=C(N1CCCCC1)N1CCN(S(=O)(=O)c2cccc([N+](=O)[O-])c2)CC1	–	–	–	–	–	–	·
COc1cccc(NC(=O)Nc2nc3ncccn3c2-c2ccc(F)c(F)c2)c1	·	·	·	·	–	·	·
Cc1cc(N2CCCC2)c(C)cc1C=O	–	–	–	–	–	5.1	–
C[C@H](CCC(=O)OCc1cn(CC(=O)c2ccc(O)cc2)nn1)C1CC[C@H]2[C@@H]3CC[C@@H]4C[C@H](O)CC[C@]4(C)[C@H]3C[C@H](O)[C@]12C (stereo partly specified)	–	–	–	–	–	–	·
Cc1ccc(O)c(CNc2ccc(S(=O)(=O)Nc3nccs3)cc2)c1	–	–	–	–	–	–	·
CCN(CCC#N)c1ccc(/C=N/Nc2nc(C)cc(=O)[nH]2)c(C)c1	–	–	–	–	–	6.0	4.7
CC(=O)c1ccc(N2CCN(C(=O)C3CCCN(S(=O)(=O)c4cnc[nH]4)C3)CC2)cc1 (stereo unspecified)	–	–	–	–	–	5.1	–
Cc1cc(C)nc(Nc2ncc(O)n2-c2ccc(C)c(Cl)c2)n1	–	–	–	–	–	9.1	5.4
COc1ccc(C(=O)C(=O)N2CCN(C(=O)OCc3ccccc3)CC2)cc1	·	·	·	·	–	–	·
COc1ccc(/C=C(/NC(=O)c2ccco2)C(=O)Nc2ccc(C(=O)O)cc2)cc1	–	·	–	–	–	6.2	–
CN(C(=O)c1ccc(NC(=O)Cc2cccc(NC(=O)C3CCCN(C(=O)CCc4ccccc4)C3)c2)cc1)C1CC1 (stereo unspecified)	–	–	–	–	–	–	·
COCCCN1C(=O)C(=O)/C(=C(/O)c2ccc(OC)cc2C)C1c1cccnc1 (stereo unspecified)	–	–	–	–	–	4.8	–
COc1ccc(NC(=O)c2cc(=O)[nH]c(=O)[nH]2)cc1S(=O)(=O)Nc1ccccc1Cl	–	–	–	–	–	–	·
COc1cccc2c1C(=O)c1c(O)c3c(c(O)c1C2=O)C[C@@](O)(C(=O)CO)C[C@@H]3O[C@H]1C[C@H](N)[C@H](O)[C@H](C)O1	–	·	–	–	–	–	·
COc1ccc(CN2CCN(c3ccccc3OC)CC2)cc1OC	–	–	–	–	–	–	·
CCc1n[nH]c(=S)n1/N=C/c1cc(Br)c(OC)cc1OC	–	–	–	–	–	16	10
COCCNC(=O)Cn1cc(C(=O)c2ccco2)c2ccccc21	–	–	–	–	–	7.2	–
O=[N+]([O-])c1ccccc1N/N=C/c1ccccc1	–	–	–	–	–	–	·
COC(=O)c1cc2c(c3c4cc(OC)ccc4n(S(=O)(=O)c4ccc(F)cc4)c13)C(=O)N(CC(C)C)C2	·	·	·	·	–	–	·
CC(CC(=O)c1ccccc1)=NCCCN=C(C)CC(=O)c1ccccc1	–	–	–	–	–	5.2	–
Cc1c(O)ccc2c(-c3ccccc3)cc(=O)oc12	–	–	–	–	–	41	35
CC1(C(=O)NS(=O)(=O)Cc2ccccc2)CCN1C(=O)Cc1ccccc1 (stereo unspecified)	–	·	·	–	–	–	·
O=C1/C(=C/c2ccc(C(=O)O)cc2)CCC/C1=C\c1ccc(C(=O)O)cc1	–	–	–	–	–	8.8	6.6
O=C(Nc1ccc(C(=O)O)cc1)/C(=C\c1ccc2c(c1)OCO2)NC(=O)c1ccc(Br)o1	–	–	–	–	–	5.1	–
CCOC(=O)CC[C@H]1CC[C@]2(CCCN(Cc3ccccc3)C2)O1	·	·	·	·	–	·	·
CN(C)/C=C1/N=C(c2ccccc2)OC1=O	–	–	–	–	–	7.3	6.9
